Here are results for 25 compounds from PubChem BioAssay AID781 (Emory University Molecular Libraries Screening Center, 2007).

The whole screen tested about 220,000 compounds, of which about 1,600 (0.73%) were called active. The full list was thinned out, with actives kept by preference. Unmarked numbers belong to inactive results.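 How the source made its calls: active means inhibition above about 70% (limit read from the data); inactive means the rest.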

Sequence of 14-3-3 protein zeta/delta (Bos taurus) (P63103 whole entry, looked up): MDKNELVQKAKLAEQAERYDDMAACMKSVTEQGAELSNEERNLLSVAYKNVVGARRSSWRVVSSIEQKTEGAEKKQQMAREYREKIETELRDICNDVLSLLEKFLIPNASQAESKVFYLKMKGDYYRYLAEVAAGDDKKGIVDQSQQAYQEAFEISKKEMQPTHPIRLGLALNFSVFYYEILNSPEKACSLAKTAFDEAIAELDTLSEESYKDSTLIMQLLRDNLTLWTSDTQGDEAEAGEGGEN

The experiment addresses 14-3-3 protein zeta/delta (Bos taurus) (UniProt P63103). The experiment in a line: disruptors of 14-3-3 zeta phospho-Bad complex – biochemical, TR-FRET, bovine 14-3-3 zeta, primary screen (AID 781).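 Further: 0% = full 14-3-3 plus peptide FRET controls and 100% = background without 14-3-3.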 As to conditions: TR-FRET 14-3-3zeta/Dy647-pBad peptide displacement, 1 h; at 21.7 µM; hits give high values.
For the compound `CCC1(C)CC(CCNCc2ccc(N(C)C)cc2)(c2ccc(F)cc2)CCO1` (stereo not given), the inhibition was -2.86%.

As for `COc1ccc(CN2CCN(c3ccccc3F)CC2)c(OC)c1`, the inhibition is 52.2%.

As for `O=C1NC(=O)N(CCc2ccc(F)cc2)C(=O)/C1=C/C=C/c1ccccc1`, the inhibition was 4.29%.

Consider `CCCCC(=O)N/N=C/c1c(O)n(CCC2=CCCCC2)c(=O)[nH]c1=O`, for which the inhibition was -15.6%.

`CC(C)Oc1cccc(C(=O)C2CCCN(C3CCOCC3)C2)c1` (stereo not given): the inhibition is -13%.

For `Fc1cccc(F)c1CN1CCN(Cc2c(F)cccc2F)CC1`, the inhibition was -4.69%.

In the case of `O=C(COc1ccc2ccccc2c1)N1CCN(Cc2ccncc2)CC1`, the inhibition was 87.2% (active).

As for `O=c1[nH]c(=O)n(CCc2ccc(F)cc2)c(O)c1/C=N/N1CCCCC1`, the inhibition is -6.68%.

Consider `Cc1ccc(-n2c(O)c(C=NCC3CCCO3)c(=O)[nH]c2=O)c(C)c1` (stereo not given), for which the inhibition was 5.29%.

Turning to `c1cc2c(cc1[C@H]1OC[C@H]3[C@@H]1CO[C@@H]3c1ccc3c(c1)OCO3)OCO2`, the inhibition is -2.89%.

As to `CN1CCN(Cc2ccc(OC(F)(F)F)cc2)CC1`, the inhibition is 78.5% (active).

Turning to `O=c1[nH]c(=O)n(-c2ccccc2)c(O)c1C=NC12CN3CN(CN(C3)C1)C2`, the inhibition is -5.55%.

Regarding `Fc1ccc(C2N3CCCN23)cc1` (stereo not given), the inhibition is -6.34%.

For the compound `CN1CCN(C(=O)COc2ccc(C(C)(C)C)cc2Br)CC1`, the inhibition was -3.25%.

Regarding `O=C(Cc1ccccc1)N1CCN(C2CCCCCC2)CC1`, the inhibition is 27.6%.

With `O=C(Cc1ccccc1[N+](=O)[O-])N1CCN(Cc2ccc3c(c2)OCO3)CC1`, the inhibition was -4.2%.

For `CN1CCN(Cc2ccccc2C(F)(F)F)CC1`, the inhibition is 70.1% (active).

`Cc1ccc(CN2CCCC(C(=O)c3ccc4c(c3)OCO4)C2)cc1C` (stereo not given): the inhibition is -6.26%.

With `Cc1ccsc1C(=O)C1CCCN(Cc2ccc(O)cc2)C1` (stereo not given), the inhibition is -11.4%.

Regarding `COc1ccccc1CN1CCN(C(=O)Cc2ccccc2)CC1`, the inhibition is 75.5% (active).

`Cc1cc(N2C(=O)C3CCCN3C2c2ccc(Cl)c(Cl)c2)no1` (stereo not given): the inhibition was 5.89%.

`Fc1ccc(N2CCN(Cc3ccc4c(c3)OCO4)CC2)cc1`: the inhibition is 70.2% (active).

Turning to `COC(=O)N1C(c2ccccc2)C1c1ccccc1` (stereo not given), the inhibition was -6.04%.

For the compound `CC(C)c1ccc(OCC(=O)N2CCN(C)CC2)c(Br)c1`, the inhibition was 3.12%.

In the case of `CC(C)CN1CCN(Cc2ccccc2C(F)(F)F)CC1CCO` (stereo not given), the inhibition is -9.76%.

Broadly, the inhibition is the relative decrease from the control value, in per cent.
